In the library only some 9.3% were active in any assay of this set; here they are far more common.
ELG1 genotox: qHTS screen for small molecules that induce genotoxicity in human embryonic kidney (HEK293T) cells expressing luciferase-tagged ELG1; AID 504466, 2011; 330,000 tested, 1.3% active; HEK293T ELG1-luciferase reporter, luminescence, 16 h; Potency, µM (titrated, usually from 46 µM), for the others: at the top dose activity change, positive = activation, usual class: activators; further: % of control where 0% means no effect; nearly all actives have a fitted effect of over 60% in size
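Screening used a luciferase reporter fused to human ELG1 in HEK293T cells. Luminescence was read on a CCD plate imager after 16 hr exposure and 30 min ONE-Glo incubation.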
ELG1 repair inh: qHTS screen for small molecules that inhibit ELG1-dependent DNA repair in human embryonic kidney (HEK293T) cells expressing luciferase-tagged ELG1 | 330,000 tested, 2.3% active | Potency, µM (series often up to 46.1 µM), without a hit: at the highest dose activity change, negative = inhibition, actives largely listed as inhibitors | HEK293T ELG1-luciferase reporter, luminescence, 16 h; DNA damage induced by 5-fluorouridine | AID 504467, 2011; further: on the % scale 0 is the no-effect control and ±100 the full control effect; nearly all actives have a fitted effect of over 55% in size
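Quantitative HTS, concentration-response format. 2,000 cells/well co-treated with 5-fluorouridine and compound, 16 hr in 5% CO2 at 37 °C; ONE-Glo luminescence read after 30 min.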
SMN2 splice up: qHTS Assay for Enhancers of SMN2 Splice Variant Expression | AID 1458, 2008 | Potency, µM (doses to about 46.1 µM), inactives show at the top dose activity change, positive = activation, hits mostly activators | HEK293 SMN2-luciferase splicing reporter, luminescence, 30-36 h | 210,000 tested, 2.8% active; further: % of control where 0% means no effect; nearly all actives have a fitted effect of over 55% in size
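HEK293 cells carry an SMN2 minigene-luciferase reporter in which exon 7 inclusion puts luciferase in frame. Cells were seeded at 2000 cells/well, attached for 10-12 hours, then exposed to compounds for 30-36 hours at 37C before ONE-Glo luminescence.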
FLuc counter: qHTS profiling assay for firefly luciferase inhibitor/activator using purifed enzyme and Km concentrations of substrates (counterscreen for miR-21 project) | Luciferin 4-monooxygenase (Photinus pyralis), P08659 | purified FLuc, Km substrates, luminescence inhibition | Potency, µM (series often up to 57.5 µM), inactives show at the highest dose activity change, negative = inhibition, hits mostly inhibitors | 360,000 tested, 6.9% active | AID 588342, 2011;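 further: plate controls were vehicle for no effect and reference inhibitor for full effect; nearly all actives have a fitted effect of over 55% in size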
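Purified P. pyralis luciferase, 10 nM final, with Km-level 10 uM D-luciferin and 10 uM ATP in 50 mM Tris acetate pH 7.5, 10 mM Mg acetate, 0.01% Tween-20, 0.05% BSA; 6-point qHTS titration about 60 µM downward; luminescence read.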
NPC1 prom act: qHTS Assay for NPC1 Promoter Activators; 320,000 tested, 2.4% active; AID 485313, 2010; Huh7 NPC1 promoter luciferase reporter, 24 h; Potency, µM (series often up to 9.22 µM), for inactives: at the top dose activation, actives largely listed as activators; further: % of control where 0% means no effect; nearly all actives have a fitted effect of over 60% in size
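Compounds in DMSO were transferred onto Huh7 NPC1-luciferase reporter cells pre-incubated 2 h; after 24 h at 37 °C, Amplite reagent was dispensed and luminescence recorded 10 min later.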
Rab9 prom act: qHTS Assay for Rab9 Promoter Activators; 320,000 tested, 2.8% active; Potency, µM (series often up to 9.22 µM), inactives show top-dose activation, negative = inhibition, hits mostly activators; Huh7 Rab9 promoter-luciferase reporter, luminescence, 24 h; AID 485297, 2010; further: % of control where 0% means no effect; nearly all actives have a fitted effect of over 60% in size
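Luciferase signal after 10 min detection reagent at ambient indicates Rab9 promoter upregulation; stably transfected Huh7 cells were treated 24 h with compound in DMSO at 37 °C, 5% CO2.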
ELG1 FLuc counter: qHTS screen for small molecules that inhibit ELG1-dependent DNA repair: Hit Confirmation in Cell-Based Luciferin Assay; 350 tested, 3% active; cell-free firefly luciferase luminescence counter-screen, ViewLux; shares compounds with ELG1 repair inh; AID 624247, 2012; Potency, µM (series often up to 46.1 µM), without a hit: at the top dose activity change, negative = inhibition, hits mostly inhibitors; further: on the % scale 0 is the no-effect control and ±100 the full control effect
ELG1 Luc conf: HTS assay for small molecules that inhibit ELG1-dependent DNA repair in human embryonic kidney (HEK293T) cells expressing luciferase-tagged ELG1: Hit Confirmation; shares compounds with ELG1 repair inh; HEK293T ELG1-luciferase levels, luminescence; cells co-treated with 5-fluorouridine; Potency, µM (titrated, usually from 46.1 µM), for inactives: at the top dose activity change, negative = inhibition, most hits filed as inhibitors; 670 tested, 68% active; AID 624248, 2012; further: on the % scale 0 is the no-effect control and ±100 the full control effect; nearly all actives have a fitted effect of over 55% in size
ELG1 MMS Luc: confirmation of human ELG1 repair inhibitors, MMS stimulated; HEK293T luciferase-tagged ELG1 level, MMS stimulated; AID 624249; 670 tested, 53% active; Potency, µM (top dose mostly 46.1 µM), for inactives: at the top dose activity change, negative = inhibition, usual class: inhibitors; shares compounds with ELG1 repair inh; further: on the % scale 0 is the no-effect control and ±100 the full control effect; nearly all actives have a fitted effect of over 60% in size
ELG1 5FU viab: qHTS screen for small molecules that inhibit ELG1-dependent DNA repair: Hit Confirmation with 5FU Viability; 670 tested, under 10 active; shares compounds with ELG1 repair inh; cell viability with 5-FU, ELG1-dependent repair; Potency, µM (series often up to 46.1 µM), for inactives: at the top dose activity change, negative = viability loss, usual class: cytotoxic;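 further: ELG1-luc HEK293T cells cotreated with 5-fluorouridine at 10 µM final; viability measured 16 h after compound addition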
ELG1 MMS cell: qHTS screen for small molecules that inhibit ELG1-dependent DNA repair: Hit Confirmation with MMS Viability. AID 624251, 2012. Cell viability with MMS, ELG1-dependent DNA repair. 670 tested, 33% active. Potency, µM (highest dose often 46.1 µM), for inactives: at the highest dose activity change, negative = viability loss, actives largely listed as cytotoxic. shares compounds with ELG1 repair inh;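 further: ELG1-luc HEK293T cells co-treated with 10 µM MMS; viability read 16 h after compound addition; on the % scale 0 is the no-effect control and ±100 the full control effect; nearly all actives have a fitted effect of over 60% in size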
ELG1 unstim viab: qHTS screen for small molecules that inhibit ELG1-dependent DNA repair: Hit Confirmation with Unstimulated Viability Assay. 900 tested, 8% active. cell viability counter-screen, unstimulated, luminescence. AID 624252, 2012. Potency, µM (top dose mostly 45.9 µM), without a hit: top-dose activity change, negative = loss of viability, most hits filed as cytotoxic. shares compounds with ELG1 repair inh;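 further: compound exposure lasted 16 hours before reading; on the % scale 0 is the no-effect control and ±100 the full control effect; nearly all actives have a fitted effect of over 55% in size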
FLuc biochem: qHTS screen for small molecules that inhibit ELG1-dependent DNA repair: Hit Confirmation in Biochemical Luciferin Assay; shares compounds with ELG1 repair inh; purified firefly luciferase, luminescence counter-screen; Potency, µM (top dose mostly 57.5 µM), inactives show top-dose activity, negative = inhibition, actives largely listed as inhibitors; 350 tested, 10% active; further: on the % scale 0 is the no-effect control and ±100 the full control effect
Starred values were filed as active, the others as inactive; ? = inconclusive; / = not tested or not shown. The call rests on the fitted dose curve; in most records, active means well fitted curve in the direction sought with a large enough effect; inconclusive means small, poorly fitted or top-dose-only effect, or another doubt; inactive means no such curve, though single readings can be large; an effect the other way counts as inactive or inconclusive. Potency means the concentration at half of the fitted maximal effect.

SMILES	ELG1 genotox	ELG1 repair inh	SMN2 splice up	FLuc counter	NPC1 prom act	Rab9 prom act	ELG1 FLuc counter	ELG1 Luc conf	ELG1 MMS Luc	ELG1 5FU viab	ELG1 MMS cell	ELG1 unstim viab	FLuc biochem
Cc1cc(/C=C2\C(=O)NC(=O)N(c3ccccc3)C2=O)c(C)n1-c1ccc(C(=O)O)c(Cl)c1	-1%	-2%	/	-16%	-1%	0%	/	/	/	/	/	/	/
CCOc1ccc(-c2c(C)n(-c3ccc(OCC)cc3)c3[n+]2CCCCC3)cc1	-20%	0.29µM*	/	-2%	-40%	-44%	?	?	0.5µM*	?	0.45µM*	5µM*	-8%
COC[C@H]([C@@H](O)[C@@H](O)C(=O)NCC[C@@H](C)c1nc(/C=C/C[C@H]2OC3(C[C@H](O)[C@H]2C)OC([C@@H](C[C@@H](O)[C@@H](C)[C@@H](O)[C@@H](C)/C=C(C)/C(C)=C/C=C/C(C)=C\C#N)OC)[C@@H](OP(=O)(O)O)C3(C)C)co1)N(C)C (stereo not given in full)	/	/	-97%	/	/	/	0.5µM*	0.14µM*	0.089µM*	1.8µM*	0.079µM*	0.16µM*	-1%
CC1OC(O[C@@H]2C(O)CC(O[C@@H]3C(O)C[C@@H](OC4CC[C@]5(C)[C@H](CC[C@H]6[C@@H]5CC[C@]5(C)C(C7=CC(=O)OC7)C(O)C[C@@]65O)C4)OC3C)OC2C)CC(O)C1O (stereo not given in full)	/	/	-61%	/	/	/	/	0.56µM*	0.32µM*	?	0.5µM*	0.2µM*	/
CCN1C(=O)C(=Cc2cc(C)n(C3CC3)c2C)C(=O)N(CC)C1=S	2%	13%	0%	-2%	-4%	0%	/	/	/	/	/	/	/

Compound activity deposited in PubChem by National Center for Advancing Translational Sciences (NCATS).
